# Screens: PubChem, National Center for Advancing Translational Sciences (NCATS)
# Hits are enriched below; roughly 2.1% of the tested compounds scored in any of these assays.
# TDP-43 yeast inh: TDP-43 toxicity inhibition in yeast; TDP-43 expressing yeast growth rescue, BacTiter-Glo, 24 h; AID 652104; 410,000 compounds, 1.8% hits; Potency, µM (highest dose often 46.1 µM), for inactives: at the top dose growth rescue (activation), usual class: activators; note: % of control where 0% means no effect; nearly all actives have a fitted effect of over 50% in size
#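 Yeast cells expressing TDP-43 under galactose induction are exposed to compounds for 24 hr at 30 deg C. BacTiter-Glo luminescence measures growth, so protective compounds score as activators.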
# aSyn rescue: alpha-synuclein toxicity inhibition in yeast; AID 652106; Potency, µM (doses to about 46.1 µM), for inactives: top-dose growth rescue (activation), actives largely listed as activators; Yeast expressing alpha-synuclein, growth rescue, BacTiter-Glo, 24 h; 370,000 compounds, 0.14% hits; note: % of control where 0% means no effect; nearly all actives have a fitted effect of over 65% in size
#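 Rescue of yeast growth: cells expressing toxic alpha-synuclein, induced in galactose at OD600 0.02, incubated with compound 24 h at 30 C. ATP luminescence quantified growth; inhibitors of toxicity appear as activators.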
# FUS suppressor: FUS proteinopathy suppression in yeast; S. cerevisiae FUS-expressing, growth rescue, OD600, 24 h; Potency, µM (titrated, usually from 76.6 µM), hits mostly activators; 390,000 compounds, 0.24% hits;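 note: plate controls were DMSO vehicle for no effect and reference control for full effect; nearly all actives have a fitted effect of over 55% in size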
#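 Restored growth of FUS-toxic S. cerevisiae, read as 600 nm absorbance after 24 h at 30C in galactose medium (starting OD 0.005). Controls CP55940 and DMSO.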
# Abeta yeast res: restores growth of yeast expressing A-beta42 peptide; 410,000 compounds, 0.063% hits; Potency, µM (doses to about 46.1 µM), usual class: activators; AID 1347071; yeast expressing A-beta42, growth rescue, OD600, 48 h; response scale: 0% DMSO, 100% iron-clioquinol control; note: nearly all actives have a fitted effect of over 55% in size
#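 Growth rescue measured by 600 nm absorbance after 48 h yeast culture at 30 C with compound. Values normalized between DMSO and an equimolar ferric chloride plus clioquinol control.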
# Starred values were filed as active, the others as inactive; i = inactive; u = inconclusive; x = not tested or not shown; [ ] = another dose, or the depositor's remark. Calls come from the whole dose curve; as a rule, active = well fitted curve in the direction sought with a large enough effect; inconclusive = small, poorly fitted or top-dose-only effect, or another doubt; inactive = no such curve, though single readings can be large; an effect the other way counts as inactive or inconclusive. Potency is the fitted concentration of half-maximal effect.
SMILES,TDP-43 yeast inh,aSyn rescue,FUS suppressor,Abeta yeast res
Cc1cccc(/C=C/c2onc(C)c2[N+](=O)[O-])n1,13µM*,u,i,i
CCOC(=O)C(C)Sc1ccc2nnc(-c3ccc(OCC)cc3)n2n1 (stereo unspecified),x,2%,x,x
CCCS(=O)(=O)NCCc1sc2nc(-c3ccc(Cl)cc3)nn2c1C,u,x,i,i
CCc1ccc(-c2csc(NC(=O)C3=COCCO3)n2)cc1,18µM*,7%[1.84 µM],i,i
COc1ccc(C(CNC(=O)c2cccc([N+](=O)[O-])c2)N2CCOCC2)cc1 (stereo unspecified),18%,x,i,i
c1coc(CNc2nc[n+]3c4c2ncn4CC3)c1,x,-5%,x,x
CCCCOc1ccc(C(N)=O)cc1,x,3%,x,x
COC(=O)[C@]12C[C@H](CC(=O)NCC34CC5CC(CC(C5)C3)C4)C(=O)N(Cc3cccc4ccccc34)C1=C[C@H](C1CCCC1)O[C@@H]2C,x,x,i,x
COc1cccc(OCC(=O)O/N=C(\N)c2ccc(OC)c(OC)c2)c1,11µM*,11%,x,i
Cc1ccc(CC(=O)NCc2nc(-c3ccccc3)no2)cc1,13µM*,x,i,i
C=CCn1c(C)cc(C(=O)CSc2nc3ccccc3o2)c1C,22µM*,5%,i,i
O=C(Nc1ccccc1Cl)c1cc(C2CCCN(C(=O)C3CCCCC3)C2)on1 (stereo unspecified),16µM*,14%,i,i
CSc1ccc(CCNc2ncnc3onc(C)c23)cc1,u,x,i,i
Cc1ccc(C2=CC(c3ccc(C)cc3)n3ncnc3N2)cc1 (stereo unspecified),16µM*,u,i,u
COC(=O)c1ccc(COC(=O)CCS(=O)(=O)c2ccc(C)cc2)cc1,-9%,1%,i,i
CCCCCn1c(CCCNC(=O)c2ccc(Cl)cc2)nc2ccccc21,15%,x,i,i
S=C(NCCSCc1ccc(Cl)cc1)Nc1ccccc1,25µM*,-15%,x,i
CCCCNC(=O)CCCN1C(=O)c2ccccc2Sc2ncccc21,16%,x,i,i
N#C/C(=C\c1ccccn1)c1nc2ccccc2s1,18µM*,13%,i,u
COC(=O)[C@]12C[C@H](CC(=O)NCc3cccc4ccccc34)C(=O)N(CCc3ccc(OC)c(OC)c3)C1=C[C@H](C(C)C)O[C@@H]2C1CC1,x,x,13µM*,x
CCc1cccc(C)c1NC(=O)C1CCN(c2nnc(C)c3c(C)n(-c4ccccc4)nc23)CC1,17%,x,i,i
O=c1[nH][nH]c2c1C(c1ccc(F)cc1)OC(CCc1ccccc1)C2 (stereo unspecified),20µM*,14%,i,i
FC(F)(F)c1ccc2nc(CNc3nc(N4CCOCC4)nc4c3ncn4-c3ccsc3)[nH]c2c1,x,x,i,x
CC1Cc2ccccc2N1C(=S)NC(=O)C1(C)CC1(Cl)Cl (stereo unspecified),u,-6%,i,13µM*
CC(C)(C)N1C(=O)[C@H]2[C@@H](c3ccc(Br)cc3)N3C(=O)N(c4ccccc4)C(=O)[C@@]3(Cc3ccccc3)[C@H]2C1=O,-4%,14%,u,i
SMILES,TDP-43 yeast inh,aSyn rescue,FUS suppressor,Abeta yeast res
COc1ccccc1-c1nc2c(c(SCC(=O)Nc3ccc(C)c(C)c3)n1)Cc1c(CO)cnc(C)c1O2,19%,x,i,i
CCCC(=O)C1=C(c2cccc(OC)c2)N(C(=O)CCC)n2c(C)nnc2S1,28%,x,u,i
CCCCCCSc1cc(-c2nc3cnccn3c2NCCCC)ccc1OC,0%,-64%,u,i
Cc1ccc(/C(N)=N/OC(=O)c2ccc3c(c2)OCO3)cc1,u,-10%,i,i
CCOC(=O)[C@]12CCCCC/C=C\1N(CCc1ccc(Cl)cc1)C(=O)[C@H]2CC(=O)N1CCCC1,x,x,i,x
Cc1ccnc(Nc2nc(-c3ccc(O)cc3)cs2)c1,13µM*,-16%,i,i
COC(=O)c1cccc(NC(=S)Nc2cccc(Cl)c2Cl)c1,18µM*,4%,i,i
CN1c2ccccc2-c2nc3ccccc3n2C1c1cccs1 (stereo unspecified),7.1µM*,-35%,i,i
Cc1nc2c(-c3ccccc3)c(C)nn2c(C)c1CCC(=O)N1CCN(c2ccc(F)cc2)CC1,14µM*,x,i,i
COc1ccccc1-n1c(SCC(=O)O)nc2c(sc(=S)n2-c2ccccc2C)c1=O,-1%,-2%,i,i
O=C(Nc1ccc2c(c1)OCO2)c1cc(C2CCCN(C(=O)C3CCCCC3)C2)on1 (stereo unspecified),35µM*,3%,i,i
C[C@H](CCCCC1(C)OCCO1)CCC(=O)N(c1ccccc1)c1ccccc1,x,x,i,x
Cc1cc(C(=O)N2CCC(Cc3ccccc3)CC2)ccc1[N+](=O)[O-],u,-11%,11µM*,i
COc1ccc(NC2c3ncccc3C(=O)N2Cc2ccccc2)c(OC)c1 (stereo unspecified),-13%,-13%,u,i
CC1(C)OC(=O)C2(Cc3cc([N+](=O)[O-])ccc3N3CCCCCC32)C(=O)O1 (stereo unspecified),x,2%,x,x
CC12CN3CC(C)(CN(C1)C3c1ccc([N+](=O)[O-])o1)C2 (stereo unspecified),11µM*,-58%,i,i
O=C(COC(=O)c1ccccc1)Nc1ccccc1Br,1%,0%,i,i
COc1ccc(-c2nc3nc(C)cc(Nc4ccc(C(C)=O)cc4)n3n2)cc1,30%,x,i,i
O=C(O)c1ccc(N=C2SCC(=O)N2Cc2ccccc2)cc1,u,25%,i,i
Cc1ccccc1Nc1c(-c2ccccn2)nc2c(C)cccn12,-9%,-10%,i,11µM*
COC(=O)c1ccc(Cn2nc([N+](=O)[O-])c(Br)c2C)cc1,14µM*,u,i,u
O=C(C1CCC1)N1CCN(c2ccc(C(F)(F)F)cc2[N+](=O)[O-])CC1,9%,3%,x,i
CC(=O)Oc1ccc2nc(/C=C/c3ccc(C=O)cc3)oc(=O)c2c1,-7%,-11%,i,i
Cc1[nH]c2ccccc2c1C(=O)COC(=O)c1ccccc1SCC(=O)N1CCCC1,x,-3%,x,x
CC1(Cc2ccccc2Cl)C(=O)Nc2c(Cl)cccc21 (stereo unspecified),u,3.5µM*,i,i
CC(=O)Nc1ccc(C(=O)O)cc1,12%,-3%,i,i
Cc1nnc(-c2cccc(Br)c2)c2cn(-c3ccccc3Cl)nc12,10µM*,10%,i,i
Cc1ccc(C(=O)O/N=C(\N)c2cccc([N+](=O)[O-])c2)cc1,10µM*,-13%,i,i
O=C(CSCc1ccc(F)cc1)Nc1nc2c(s1)CCCC2,14µM*,12%,i,i
